# Results: the OligoGym collection
# Target: DNTTIP1
# Test: pooled miR-30 sensor sort-seq; sequence = guide strand
# Conditions: shRNA
# Also: reference of the scale not given here.
row,Sequence,sensor-assay potency score (higher = more potent)
1,TTGGTTTCCATACCATGCCGGC,-0.684
2,TAGAACCACATGCTAGTCTGGG,-0.495
3,TTCCTCTAGCTTCAGATCCAGG,-1.66
4,TTTGGTTTCCATACCATGCCGG,-0.318
5,TACTTGTTGAAGACAGTCTGGA,0.302
6,TTTCAATTCCTCTAGCTTCAGA,-0.665
7,TGAGTCACTACAAACTCGCTCA,-0.249
8,TTGATGTAGATTCTTCCTCTGG,-0.475
9,TTTATCATTATGTTCCAAGGGT,0.164
10,TATACTTTCTCATCTTCTCCAC,0.0054
11,TGAAACTTGTTGTCATCTGTGA,0.435

# Target: DOCK11
# Test: as above
# Conditions: shRNA
row,Sequence,sensor-assay potency score (higher = more potent)
1,TTGAACTAAACTGTCGGTGTTG,-0.114
2,TTCTCTTCCAACAAGTATGTGG,-0.568
3,TAAACTGTCGGTGTTGATCTGA,0.463
4,TGATCTTAGATAACTATCCAAG,-1.04
5,TTTTGTATGCATAACTTCCAGA,-0.169
6,TTTAGCTGTCCTGTGCACCTTC,0.773
7,TTGCTTTATGCAACCAGCCTTG,-0.849
8,TTCTTGAACTAAACTGTCGGTG,-0.436
9,TTGATCTTCTTTAATTAGCCGC,-0.638
10,TTTCTTGAACTAAACTGTCGGT,0.142
11,TTCAATATTGCTATCATCGTAG,0.383
12,TTCACTATAATGGACATCCATC,-1.02

# Target: DOCK1
# Test: as above
# Conditions: shRNA
row,Sequence,sensor-assay potency score (higher = more potent)
1,TATCATTTCGAACATCACCAGG,-1.26
2,TTCGACTTCATGATCCAGCTTG,0.58
3,TTTCGTAACGTGTAACCTCGGT,0.0583
4,TAACAGTCTCAAACCAGCGTGG,-0.364
5,AACACTTTTGTCAACTTCGTGT,0.131
6,TTCACATCGTTGACGATCGTTG,-0.549
7,TTAGAGTCCTGTGATGACCTGT,0.59
8,TATTATATCTGTTACATCCATC,-0.566
9,TCATCGTACACAGACACCGTGA,-0.406
10,TTGTCTGTTAATATCTATGTTC,-0.583
11,TTTCACATCGTTGACGATCGTT,-0.0463
12,TTTCGTTCTCATACTGCTCGGC,0.184
13,TTAGACTTTTTTCGTAACGTGT,-0.535
14,TTGGAGACACACCTCAACCAAC,-1.22
15,TTCTTTGTTCTCGTCGTGCATG,-1.13
16,TTGTACTGTTCGTCTCCTCTGC,0.121
